Reference: PubChem BioAssay AID1159580 (chemical genetic matrix, 2015)
Screen size: about 5,500 compounds; about 2,000 (36%) were called active. Another 18% or so got no clear call; they are omitted. No stated cut-off is given here; in the data, active means normalized growth mostly below about 0.91 (no sharp cut-off); inconclusive means no clear call, values can overlap the other calls; inactive means mostly above about 0.92. Some of the results follow.

Test: chemical genetic growth profiling, strain panel (AID 1159580);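 further: tested at 20 µM; growth read once vehicle control cultures reached saturation at 30 °C; 1 = growth at the plate median or of vehicle wells; lower values mean less growth of the strain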
Conditions: growth OD
[1] = S. cerevisiae deletion strains, locus YHR030C, strain SLT2, active compounds read low
[2] = S. cerevisiae deletion strains, locus YHR079C, strain IRE1, active compounds read low
[3] = S. cerevisiae deletion strains, locus YJL095W, strain BCK1, active compounds read low
[4] = S. cerevisiae deletion strains, locus YJR066W, strain TOR1, active compounds read low
[5] = S. cerevisiae deletion strains, locus YLR113W, strain HOG1, active compounds read low
[6] = S. cerevisiae deletion strains, locus YNL183C, strain NPR1, active compounds read low
[7] = S. cerevisiae deletion strains, locus YOR231W, strain MKK1, active compounds read low
[8] = S. cerevisiae deletion strains, locus YPL256C, strain CLN2, active compounds read low

Measured: normalized growth

CCOC(=O)c1ccc(O)cc1
inactive: S. cerevisiae deletion strains, locus YAL021C, strain ccr4, active compounds read low 1.03 | S. cerevisiae deletion strains, locus YAL026C, strain drs2, active compounds read low 1.02 | S. cerevisiae deletion strains, locus YAL030W, strain snc1, active compounds read low 1.01 | S. cerevisiae deletion strains, locus YBL061C, strain skt5, active compounds read low 1.01 | S. cerevisiae deletion strains, locus YBR009C, strain hhf1, active compounds read low 0.999 | S. cerevisiae deletion strains, locus YBR023C, strain chs3, active compounds read low 1.01 | S. cerevisiae deletion strains, locus YBR171W, strain sec66, active compounds read low 1.01 | S. cerevisiae deletion strains, locus YBR231C, strain swc5, active compounds read low 1.02 | S. cerevisiae deletion strains, locus YBR279W, strain paf1, active compounds read low 1.02 | S. cerevisiae deletion strains, locus YCL011C, strain gbp2, active compounds read low 1 | S. cerevisiae deletion strains, locus YCL016C, strain dcc1, active compounds read low 1 | S. cerevisiae deletion strains, locus YCL061C, strain MRC1, active compounds read low 1.01 | S. cerevisiae deletion strains, locus YCL069W, strain vba3, active compounds read low 1.01 | S. cerevisiae deletion strains, locus YCR088W, strain abp1, active compounds read low 1.01 | S. cerevisiae deletion strains, locus YDL005C, strain med2, active compounds read low 1.02 | S. cerevisiae deletion strains, locus YDL040C, strain nat1, active compounds read low 1.01 | S. cerevisiae deletion strains, locus YDR001C, strain nth1, active compounds read low 1.01 | S. cerevisiae deletion strains, locus YDR069C, strain doa4, active compounds read low 1.02 | S. cerevisiae deletion strains, locus YDR137W, strain rgp1, active compounds read low 1.03 | S. cerevisiae deletion strains, locus YDR159W, strain sac3, active compounds read low 0.994 | S. cerevisiae deletion strains, locus YDR195W, strain ref2 1.06 | S. cerevisiae deletion strains, locus YDR297W, strain sur2, active compounds read low 1.02 | S. cerevisiae deletion strains, locus YDR334W, strain swr1, active compounds read low 1.02 | S. cerevisiae deletion strains, locus YDR335W, strain msn5, active compounds read low 1.01 | S. cerevisiae deletion strains, locus YDR392W, strain spt3, active compounds read low 0.941 | S. cerevisiae deletion strains, locus YEL003W, strain gim4, active compounds read low 1.02 | S. cerevisiae deletion strains, locus YEL037C, strain rad23, active compounds read low 1.02 | S. cerevisiae deletion strains, locus YEL061C, strain CIN8 (second series), active compounds read low 1.01 | S. cerevisiae deletion strains, locus YER015W, strain faa2, active compounds read low 1.02 | S. cerevisiae deletion strains, locus YER016W, strain bim1, active compounds read low 1 | S. cerevisiae deletion strains, locus YER111C, strain swi4, active compounds read low 1.01 | S. cerevisiae deletion strains, locus YER155C, strain BEM2 (second series), active compounds read low 0.975 | S. cerevisiae deletion strains, locus YFR010W, strain ubp6, active compounds read low 1.01 | S. cerevisiae deletion strains, locus YGL167C, strain pmr1, active compounds read low 1.01 | S. cerevisiae deletion strains, locus YGL173C, strain kem1, active compounds read low 1.02 | S. cerevisiae deletion strains, locus YGL227W, strain vid30, active compounds read low 1.01 | S. cerevisiae deletion strains, locus YGL240W, strain doc1, active compounds read low 0.985 | S. cerevisiae deletion strains, locus YGL253W, strain hxk2, active compounds read low 1.01 | S. cerevisiae deletion strains, locus YHR013C, strain ard1, active compounds read low 1.05 | S. cerevisiae deletion strains, locus YHR027C, strain rpn1, active compounds read low 1.01 | [1] 1.02 | [2] 1.01 | S. cerevisiae deletion strains, locus YHR142W, strain chs7, active compounds read low 1.01 | S. cerevisiae deletion strains, locus YJL092W, strain hpr5, active compounds read low 1.02 | S. cerevisiae deletion strains, locus YJL095W, strain BCK1 (second series), active compounds read low 1 | [3] 1.01 | S. cerevisiae deletion strains, locus YJL115W, strain asf1, active compounds read low 1.03 | S. cerevisiae deletion strains, locus YJL129C, strain trk1, active compounds read low 1.03 | S. cerevisiae deletion strains, locus YJL154C, strain vps35, active compounds read low 1.01 | S. cerevisiae deletion strains, locus YJL164C, strain tpk1, active compounds read low 0.995 | S. cerevisiae deletion strains, locus YJL166W, strain qcr8, active compounds read low 0.997 | S. cerevisiae deletion strains, locus YJL187C, strain SWE1, active compounds read low 1.02 | [4] 0.958 | S. cerevisiae deletion strains, locus YKL160W, strain elf1, active compounds read low 1 | S. cerevisiae deletion strains, locus YKR026C, strain gcn3, active compounds read low 0.995 | S. cerevisiae deletion strains, locus YKR091W, strain srl3, active compounds read low 1.01 | S. cerevisiae deletion strains, locus YLL001W, strain dnm1, active compounds read low 0.989 | S. cerevisiae deletion strains, locus YLL026W, active compounds read low 1.01 | S. cerevisiae deletion strains, locus YLL041C, strain sdh2, active compounds read low 1.01 | S. cerevisiae deletion strains, locus YLR027C, strain aat2, active compounds read low 1 | [5] 0.966 | S. cerevisiae deletion strains, locus YLR221C, strain rsa3, active compounds read low 0.999 | S. cerevisiae deletion strains, locus YLR258W, strain gsy2, active compounds read low 1.01 | S. cerevisiae deletion strains, locus YLR262C, strain YPT6 (second series), active compounds read low 1.03 | S. cerevisiae deletion strains, locus YLR320W, strain mms22, active compounds read low 0.992 | S. cerevisiae deletion strains, locus YLR342W, strain FKS1, active compounds read low 1.02 | S. cerevisiae deletion strains, locus YLR357W, strain rsc2, active compounds read low 1.03 | S. cerevisiae deletion strains, locus YLR370C, strain arc18, active compounds read low 1.01 | S. cerevisiae deletion strains, locus YLR384C, strain iki3, active compounds read low 1.02 | S. cerevisiae deletion strains, locus YML120C, strain ndi1, active compounds read low 0.998 | S. cerevisiae deletion strains, locus YMR058W, strain fet3, active compounds read low 1.02 | S. cerevisiae deletion strains, locus YMR125W, strain sto1, active compounds read low 1.03 | S. cerevisiae deletion strains, locus YMR129W, active compounds read low 1.02 | S. cerevisiae deletion strains, locus YMR205C, strain PFK2, active compounds read low 1.02 | S. cerevisiae deletion strains, locus YMR231W, strain pep5, active compounds read low 1.02 | S. cerevisiae deletion strains, locus YNL071W, strain lat1, active compounds read low 1.01 | [6] 0.962 | S. cerevisiae deletion strains, locus YNL209W, strain ssb2, active compounds read low 1.02 | S. cerevisiae deletion strains, locus YNL248C, strain rpa49, active compounds read low 1.02 | S. cerevisiae deletion strains, locus YNL322C, strain KRE1 (second series), active compounds read low 1.01 | S. cerevisiae deletion strains, locus YNR049C, strain mso1, active compounds read low 1.01 | S. cerevisiae deletion strains, locus YOR001W, strain rrp6, active compounds read low 1.01 | S. cerevisiae deletion strains, locus YOR070C, strain gyp1, active compounds read low 1.01 | S. cerevisiae deletion strains, locus YOR080W, strain dia2, active compounds read low 1.02 | S. cerevisiae deletion strains, locus YOR083W, strain WHI5, active compounds read low 1 | S. cerevisiae deletion strains, locus YOR106W, strain vam3, active compounds read low 1.02 | [7] 1 | S. cerevisiae deletion strains, locus YOR265W, strain rbl2, active compounds read low 1.01 | S. cerevisiae deletion strains, locus YOR270C, strain vph1, active compounds read low 0.988 | S. cerevisiae deletion strains, locus YOR290C, strain snf2, active compounds read low 0.975 | S. cerevisiae deletion strains, locus YPL051W, strain arl3, active compounds read low 0.998 | S. cerevisiae deletion strains, locus YPL078C, strain atp4, active compounds read low 1 | S. cerevisiae deletion strains, locus YPL106C, strain sse1, active compounds read low 1 | S. cerevisiae deletion strains, locus YPL240C, strain hsp82, active compounds read low 1.01 | [8] 1.01

CCCCOC(=O)c1ccc(O)cc1
active: [1] 0.854 | [5] 0.768 | [8] 0.799
inactive: [2] 0.879 | [3] 0.895 | [4] 0.934 | [6] 0.892 | [7] 0.951

Nc1cc2c(cc1Cl)C(=O)NC2=O
inactive: S. cerevisiae deletion strains, locus YAL013W, strain DEP1, active compounds read low 0.995 | S. cerevisiae deletion strains, locus YBR229C, strain ROT2, active compounds read low 0.999 | S. cerevisiae deletion strains, locus YDL101C, strain DUN1, active compounds read low 1.02 | S. cerevisiae deletion strains, locus YDL134C, strain PPH21, active compounds read low 1.02 | S. cerevisiae deletion strains, locus YDR150W, strain NUM1, active compounds read low 0.929 | S. cerevisiae deletion strains, locus YEL061C, strain CIN8, active compounds read low 1.01 | S. cerevisiae deletion strains, locus YGR078C, strain PAC10, active compounds read low 1 | [1] 1.04 | S. cerevisiae deletion strains, locus YHR087W, strain rtc3, active compounds read low 0.988 | S. cerevisiae deletion strains, locus YJR043C, strain POL32, active compounds read low 1.01 | S. cerevisiae deletion strains, locus YJR075W, strain HOC1, active compounds read low 0.996 | S. cerevisiae deletion strains, locus YLR039C, strain RIC1, active compounds read low 0.994 | S. cerevisiae deletion strains, locus YLR058C, strain SHM2 (second series), active compounds read low 1 | S. cerevisiae deletion strains, locus YLR085C, strain ARP6, active compounds read low 0.98 | S. cerevisiae deletion strains, locus YLR262C, strain YPT6, active compounds read low 1 | S. cerevisiae deletion strains, locus YML094W, strain GIM5, active compounds read low 0.985 | S. cerevisiae deletion strains, locus YMR219W, strain ESC1, active compounds read low 1.01 | S. cerevisiae deletion strains, locus YMR263W, strain SAP30, active compounds read low 0.984 | S. cerevisiae deletion strains, locus YNL153C, strain GIM3, active compounds read low 1 | S. cerevisiae deletion strains, locus YNL298W, strain CLA4 (second series), active compounds read low 1.03 | S. cerevisiae deletion strains, locus YNL322C, strain KRE1, active compounds read low 0.999 | S. cerevisiae deletion strains, locus YNR030W, strain Alg12, active compounds read low 0.985 | S. cerevisiae deletion strains, locus YOL006C, strain TOP1, active compounds read low 1.02 | S. cerevisiae deletion strains, locus YPL055C, strain LGE1, active compounds read low 0.851 | S. cerevisiae deletion strains, locus YPL241C, strain CIN2, active compounds read low 0.985 | S. cerevisiae deletion strains, locus YPR135W, strain CTF4, active compounds read low 1.02 | S. cerevisiae strains, strain wild type, active compounds read low 1.02
